The entries come from a sample that favours hits as a whole.
CapD inh: inhibitors of Bacillus anthracis CapD enzyme; 140,000 compounds, 0.23% hits; z-score (concentration not given with the values); purified CapD enzyme, fluorescence intensity read-out; hits give low values; in the data active = z-score mostly below about -2.9, no sharp cut-off; inactive = mostly above about -1.9
* marks the source's active call; other numbers are inactive results.

What do the screens show for `O=C(CCS(=O)(=O)c1cccs1)NC1CCCc2ccccc21` (stereo not given)?
CapD inh: 0.3

What do the screens show for `Cc1cc(/C=C2\C(=O)NC(=O)N(c3ccccc3F)C2=O)c(C)n1-c1cc(C(=O)O)cc(C(=O)O)c1`?
CapD inh: -2.5

Results for Cc1cc(=O)oc(C)c1C(=O)NCCCN1CCN(c2ccc(F)cc2)CC1 ?
CapD inh: -0.7

What do the screens show for `CSC1=NSC2=NC(=O)/C(=C\c3ccc(-c4ccccc4)o3)C(=N)N12`?
CapD inh: -0.66

What do the screens show for `O=C(O)COc1nc(-c2ccccc2)sc1C(=O)O`?
CapD inh: 6.3

What do the screens show for `O=C(CCn1c(=O)c2ccccc2n(CC(=O)Nc2ccccc2)c1=O)NCCc1ccccc1`?
CapD inh: -5.6*

What do the screens show for `O=C1CC(c2ccccc2)CC2=C1C(c1ccccc1)Nc1ccccc1N2` (stereo not given)?
CapD inh: -2.2

What do the screens show for `COc1cc(S(=O)(=O)N2CCCc3ccccc32)c(OC)cc1C`?
CapD inh: -0.22

Results for COc1cc(C2Nc3cc(C)ccc3NC3=C2C(=O)CC(c2ccccc2)C3)cc(OC)c1OC (stereo not given) ?
CapD inh: -0.49

How did COc1ccc(/C=C2\C=C(c3ccccc3)N(c3ccc(C)cc3Br)C2=O)cc1Br do in these assays?
CapD inh: -1.2

How did COc1ccc([S+]2CCCCC2)cc1 do in these assays?
CapD inh: -4.9*

Results for Cc1csc(N)c1-c1nc2ccccc2s1 ?
CapD inh: 2.9

What do the screens show for `Cc1ccc(C)c(C2=C/C(=C3/c4ccccc4-c4ncccc43)C(=O)O2)c1`?
CapD inh: -0.2

How did CCOc1ccc(C=C(C#N)C#N)cc1 do in these assays?
CapD inh: -0.18

How did Cc1ccc(S(=O)(=O)N2CCN3CN(S(=O)(=O)c4ccc(C)cc4)CC([N+](=O)[O-])(C3)C2)cc1 (stereo not given) do in these assays?
CapD inh: -0.32

Results for COC(=O)C(=C/C=C/c1cccs1)C(=O)OC ?
CapD inh: -3.2

Results for COc1ccc(/C=C2\SC(=S)N(C(CC(=O)O)C(=O)O)C2=O)cc1 (stereo not given) ?
CapD inh: -3

Results for Cc1ccc(/C=C2\CC/C(=C\c3ccc(C)o3)C2=O)o1 ?
CapD inh: 1.2

Results for CCOC(=O)c1c(NC(=O)c2ccccc2F)sc2c1CCN(C(=O)OCC)C2 ?
CapD inh: 1.3

What do the screens show for `O=c1oc(-c2cc3ccccc3s2)ns1`?
CapD inh: 1.2

What do the screens show for `Cc1[nH]c2ccccc2c1C=Nc1ccccc1Br`?
CapD inh: -0.87

How did N#C/C(=C\c1ccc(-c2cccc(C(=O)O)c2)o1)C(=O)NC1CCCCC1 do in these assays?
CapD inh: -2.2

What do the screens show for `CSCCNC(=O)NCCNc1ccc([N+](=O)[O-])cn1`?
CapD inh: -0.42

How did CCOC(=O)C1=C(N)n2c(s/c(=C\c3ccco3)c2=O)=C(C#N)C1c1ccco1 (stereo not given) do in these assays?
CapD inh: 5.9

What do the screens show for `COC(=O)C1C(=O)C2=C(CC1C)Nc1ccccc1NC2c1c[nH]c2ccccc12` (stereo not given)?
CapD inh: -2.5

Results for Cc1cc(N2C(=O)NC(=O)/C(=C\C=C\c3ccco3)C2=O)ccc1Br ?
CapD inh: -0.89

Results for Oc1ccc(CN2CCOCC2)c2cccnc12 ?
CapD inh: 0.23

Results for COCCNC(=O)c1ccc(C(=O)NCCOC)cc1 ?
CapD inh: 0.13

What do the screens show for `COc1ccc(N(C(=O)c2ccncc2)S(=O)(=O)c2ccc(OC)c(OC)c2)cc1`?
CapD inh: -5.6*

Results for CN1CCN(c2cc(N(C)CCO)c([N+](=O)[O-])c3nonc23)CC1 ?
CapD inh: -4.2*

What do the screens show for `O=C(N/N=C/c1ccccn1)c1ccc([N+](=O)[O-])o1`?
CapD inh: -4.3*

What do the screens show for `COc1cccc(N2C(=O)/C(=C/C=C/c3ccco3)C(=O)NC2=S)c1`?
CapD inh: -7.4*

Results for COc1ccc(C2C(C(=O)N3CCOCC3)CCC(=O)N2c2ccc(OC)cc2)cc1 (stereo not given) ?
CapD inh: -10*

How did C#CC1(n2c(-c3ccccc3)nc3ccccc3c2=O)CCCCC1 do in these assays?
CapD inh: 1.1

How did Cc1ccc(-n2c(C)cc(/C=C3\SC(=O)N(C)C3=O)c2C)cc1 do in these assays?
CapD inh: -0.13

Results for O=C1CSC(N=Nc2c(O)[nH]c3ccccc23)=N1 ?
CapD inh: -4.1*

What do the screens show for `Cc1ccc(CCOC(=O)NC(Cc2ccccc2)C(=O)NC2CCCCC2)cc1` (stereo not given)?
CapD inh: -0.065

What do the screens show for `Cc1ccc(/C=C2/C=CC(=O)O2)o1`?
CapD inh: -5.2*

What do the screens show for `COc1ccc(C2C(C(=O)N3CCCC3)CC(=O)N2c2ccc(OC)cc2)cc1` (stereo not given)?
CapD inh: -0.055

How did Cc1cc(C(F)(F)F)c2c(n1)sc1c(O)cc(=O)[nH]c12 do in these assays?
CapD inh: 5.8

How did O=C1NC(=S)S/C1=C\c1c(F)cccc1Cl do in these assays?
CapD inh: -4.1*

How did CCc1c(C)nc(N)nc1N1NC1=S do in these assays?
CapD inh: -1

Results for N#C/C(=C\C=C\c1ccco1)c1nc(-c2ccccc2)cs1 ?
CapD inh: -4.3*

Results for O=C1OC/C(=C(\O)c2ccc(Cl)cc2)C1=O ?
CapD inh: -5.4*

How did N#C/C(=C1\CCCCCN1)c1nnc2n1CCCCC2 do in these assays?
CapD inh: 0.4

How did COc1ccccc1C1/C(=C(\O)c2ccc(Br)cc2)C(=O)C(=O)N1c1cccc(C(F)(F)F)c1 (stereo not given) do in these assays?
CapD inh: 31

What do the screens show for `O=S(=O)(CCSc1ccccc1)c1ccc(Cl)cc1`?
CapD inh: 0.11

What do the screens show for `O=C(NC1CCN(Cc2ccccc2)CC1)C1CCC1`?
CapD inh: -0.085

What do the screens show for `N#C/C(=N/O)c1nc2ccccc2s1`?
CapD inh: -4.5*

Results for Oc1[nH]c(=S)sc1C=Nc1ccccc1 ?
CapD inh: 0.18

Results for CC1CCN(c2cc(N(C)CCO)c([N+](=O)[O-])c3nonc23)CC1 ?
CapD inh: -2.9

How did c1cc(-c2cn[nH]c2-c2ccncc2)ccn1 do in these assays?
CapD inh: -0.13

How did CCOC(=O)c1cc2c(=O)n3ccccc3nc2n(CC)c1=N do in these assays?
CapD inh: 57

Results for Cn1cccc1/C=N/n1cnnc1 ?
CapD inh: -5.5*

How did CCOC(=O)CCc1c(C)nc2ncnn2c1C do in these assays?
CapD inh: -0.22

What do the screens show for `Cc1ccc(Nc2ncc(C(=O)NCCCN3CC(C)CC(C)C3)c3ccccc23)cc1Cl` (stereo not given)?
CapD inh: -0.4

What do the screens show for `CCc1ccc(N2C(=O)/C(=C/c3cccn3C(C)(C)C)C(=O)NC2=S)cc1`?
CapD inh: 8.6

What do the screens show for `O=C(CCSc1ccc(Cl)cc1)NCc1ccncc1`?
CapD inh: 0.24

How did O=[N+]([O-])/C=C/c1c(F)cccc1Cl do in these assays?
CapD inh: 0.67

Results for OC(Cc1cccnc1)(c1ccccc1)c1ccc(Cl)cc1 (stereo not given) ?
CapD inh: -0.93

How did c1ccc2c(c1)ccc1oc(=Nc3ccc(Oc4ccc(N=c5oc6ccc7ccccc7c6cc5-c5nc6ccccc6s5)cc4)cc3)c(-c3nc4ccccc4s3)cc12 do in these assays?
CapD inh: -0.17

How did CC[n+]1c(/C=C/N(C)c2ccccc2)sc2ccc(OC)cc21 do in these assays?
CapD inh: 32

How did N#C/C(=C\Nc1ccc(C(N)=O)cc1)c1nc(-c2ccccc2)cs1 do in these assays?
CapD inh: -0.45
